Screening data (PubChem)
Sampled rows, rich in hits. Any-hit rate of the full collection: about 12%.
hDAT+cocaine – modulates human dopamine transporter uptake under cocaine | LLC-PK1 hDAT cells, [14C]-dopamine uptake with cocaine IC80; actives deviate in either direction | B-score at 10 µM | hit rate 1.3% among 110,000 | AID 449768;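 active = Z score or B-score, a plate-position-corrected score, falls beyond the plate's 99.7% confidence bounds, in either direction; inactive = both scores lie inside the 99.7% bounds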;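 note: scored against the spread of the other compound wells on the same plate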
PLAP act – human PLAP activation; hit rate 1.2% among 96,000; AID 696; P05187; activation fold at 20 µM; purified PLAP enzyme, luminescent substrate read-out; active compounds read high; in the data active = activation fold above about 2
PostGolgi ctrl – inhibits growth of the yeast control strain | efflux-deficient yeast background strain, growth absorbance A615, 16 h | inhibition, % at 10 µM | hit rate 5% among 98,000
Cav3 T inh – inhibitors of human Cav3.2 T-type calcium channel; B-score at 10 µM; AID 449739; Cav3.2-expressing cells, Fluo-4 calcium fluorescence FDSS; active compounds read low; hit rate 4% among 100,000; O95180;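 active = single-dose well whose peak fluorescence ratio is a statistical outlier from its plate by either plate-standardised score or position-corrected B-score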
PostGolgi yeast – growth inhibition of a yeast mutant, post-Golgi transport screen. post-Golgi transport phenotypic cell assay. hit rate 0.9% among 98,000. AID 739. inhibition, % at 10 µM;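 note: yeast cells grown in 1536-well plates; yeast grown about 18 h at 30C before absorbance read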
D1 mod – allosterically modulates the human D1 dopamine receptor; hit rate 5.9% among 58,000; P21728; HEK293 D1, CRE-luciferase, dopamine EC30 potentiation; actives deviate in either direction; B-score at 10 µM;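 active = luminescence count or its row- and column-corrected plate score outside the 99.7% band of the plate's sample wells, on either side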
Target sequence (P21728 whole entry, looked up): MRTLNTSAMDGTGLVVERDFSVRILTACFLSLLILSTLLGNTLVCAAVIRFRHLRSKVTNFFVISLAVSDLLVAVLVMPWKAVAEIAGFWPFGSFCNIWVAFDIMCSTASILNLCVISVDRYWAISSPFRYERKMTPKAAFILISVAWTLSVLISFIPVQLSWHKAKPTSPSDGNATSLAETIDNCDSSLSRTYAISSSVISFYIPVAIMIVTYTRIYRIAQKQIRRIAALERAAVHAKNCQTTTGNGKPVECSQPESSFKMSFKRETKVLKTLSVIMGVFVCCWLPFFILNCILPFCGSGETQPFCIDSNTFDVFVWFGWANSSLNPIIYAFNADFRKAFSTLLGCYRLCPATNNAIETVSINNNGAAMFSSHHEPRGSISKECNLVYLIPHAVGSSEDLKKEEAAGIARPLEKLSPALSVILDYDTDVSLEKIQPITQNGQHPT
* hit, by the source's call; . = not tested or not shown. Cut-off read from the data, not from the text of the source, unless noted: active = inhibition above about 30%; inactive = the rest.

SMILES	hDAT+cocaine	PLAP act	PostGolgi ctrl	Cav3 T inh	PostGolgi yeast	D1 mod
Clc1cc(Br)ccc1OCCOCCN1CCOCC1	-0.79	1.2	14	0.67	53*	.
CCN(CC)S(=O)(=O)c1cccc(NC(=O)C2SC(=Nc3ccc(C)cc3C)C(C(=O)NC(C)COC)=C2N)c1 (stereo not drawn)	-1.9	1.9	6	-8.6*	-2	.
C=CCSC1=C(C#N)C(c2ccccc2)CC(=O)N1 (stereo not drawn)	1.7	1	4	0.5	-1	-0.17
N#CC1=C(N)NC(SCc2ccc(F)cc2)=C(C#N)C12CCCCC2	0.74	0.6	68*	.	99*	-0.91
Cc1cccc2cc(C#N)c(NCCNS(=O)(=O)c3ccc4c(c3)OCCO4)nc12	-0.0029	0.8	25	-4.2*	7	1.6
CS(=O)(=O)N(CC(=O)Nc1ccccc1Sc1ccccc1)c1ccc(F)cc1	0.027	1.1	54*	-3.6	-2	.
CNc1oc(-c2ccc(Cl)cc2)nc1P(=O)(c1ccccc1)c1ccccc1	1.1	1.3	32*	-0.8	7	.
O=C1/C(=N/n2cnnc2)c2ccccc2N1Cc1ccccc1	0.69	0.8	4	-0.56	-2	1.4
CSc1cccc(NC(=O)CN(c2ccc(C)cc2C)S(C)(=O)=O)c1	0.31	1.1	8	-7.9*	-14	0.55
c1ccc(-c2cc(CSc3nc4ccccc4[nH]3)on2)cc1	0.12	0.8	11	-3.2	6	-2.3
Cc1noc(C)c1CSc1nc2sc(C)c(C)c2c(=O)n1-c1ccccc1	-0.65	1	4	-1.2	-10	-0.37
Clc1ccc(OCCOCCN2CCCCC2)c(Br)c1	-0.68	1.4	26	0.61	42*	.
CCCOC(=O)c1c(NC(=O)CSc2nc(-c3ccco3)cc(C(F)(F)F)n2)sc(C(=O)OC)c1C	-0.6	1.5	1	-5.2*	0	.
CC1CCc2nn(CC(=O)NCCC3=CCCCC3)cc2C1 (stereo not drawn)	7.5*	1	37*	-1.3	-5	0.69
Cc1ccc(NC(=O)CN(C)Cc2nc3ccccc3c(=O)[nH]2)c(Br)c1	0.44	2.2*	6	1.1	-6	.
COc1ccc(Cl)cc1NC(=O)Nc1cccc([N+](=O)[O-])c1C	-0.64	0.9	42*	0.16	2	.
O=C(NCC1CCCO1)c1ccc2c(c1)N(Cc1ccccc1)C(=O)CS2=O (stereo not drawn)	0.92	1.2	-7	-0.31	-6	0.029
CCOCCn1c(=O)c2c(nc3n2CCN3c2ccc(CC)cc2)n(C)c1=O	.	.	.	.	.	-0.84
Cc1cc(C(=O)CSc2nnc(-c3ccc(OC(F)F)cc3)o2)c(C)n1Cc1cccs1	0.11	1	-4	-0.53	-1	0.12
CN=C(Nc1ccccc1OC)SC1CC(=O)N(c2ccc(C(=O)OC)cc2)C1=O (stereo not drawn)	2.4*	1.5	3	-0.022	5	.
CCNc1nc2c(c(=O)[nH]c(=O)n2C)n1Cc1ccc(F)cc1	0.41	1.1	0	.	-1	1.7
Cc1ccc2cc(CN(Cc3ccccc3)Cc3nnnn3C3CCCC3)c(=O)[nH]c2c1	1.6	1.6	39*	.	-11	-1.1
Cc1cccc2cc(CN(Cc3ccc(F)cc3)C(=O)N(C)C)c3nnnn3c12	-1.2	1.6	32*	-6.1*	12	-0.58
CCOc1ccc(Cl)cc1CSc1n[nH]c(CC)n1	-1.3	1.7	34*	-0.21	-9	1.6
CCn1cc(CNC(=O)CCSc2nc(-c3ccco3)cc(C(F)(F)F)n2)cn1	0.17	0.9	9	0.4	0	.
SMILES	hDAT+cocaine	PLAP act	PostGolgi ctrl	Cav3 T inh	PostGolgi yeast	D1 mod
COC(=O)C1=C(C(=O)OC)[C@@H]2N(C)c3ccccc3[C@@]23C[C@@H](CO)N(C(=O)NCCBr)C3=N1	0.026	.	.	-3.7	.	.
CC(NC(=O)CSc1ncccn1)c1ccccc1 (stereo not drawn)	-0.39	1	3	0.92	2	0.43
Cc1cc(C(=O)CN2C(=O)C3CC=CCC3C2=O)c(C)n1-c1ccccc1 (stereo not drawn)	0.79	1.4	2	-0.51	-4	-3.6*
COC(=O)c1ccc(C2C(C(C)=O)=C(O)C(=O)N2CCO)cc1 (stereo not drawn)	-0.7	1	-1	0.58	4	.
O=C(NCCN1CCCCC1)c1c(O)c2ccccc2[nH]c1=O	-1.5	1.6	-14	-0.0099	5	-0.48
C/C(=N\NC(=O)c1cccc(S(=O)(=O)Nc2ccccc2Cl)c1)c1ccc(-n2ccnc2)cc1	-0.09	1.5	4	0.31	-3	.
CC(=O)Nc1ccc(S(=O)(=O)N2CCCN(S(=O)(=O)c3ccc(NC(C)=O)cc3)CC2)cc1	-0.44	0.8	1	.	6	0.12
